Consider 87 compounds from PubChem BioAssay AID1986 (Sanford-Burnham Center for Chemical Genomics, 2009).

SMILES strings stand for the structures. The whole screen tested about 290,000 compounds, of which about 890 (0.31%) were called active. The sample holds actives, similar compounds and a random draw of the others, so the mix is not that of the screen. Cut-off read from the data, not from the text of the source: active = inhibition mostly above about 52% (no sharp cut-off); inactive = mostly below about 76%.

This assay can be described thus: cell-free HIV fusion peptide-binding blockers – biochemical, uHTS, fluorescence dequenching, primary screen (AID 1986). Conditions: 30 min, stronger effect = higher value.
The mark [1] stands for this setting: measured here: repeat confirmation average inhibition, at 18.6 µM.

In general, inhibition refers to the drop in the measured response relative to a control, in per cent.

With `COc1ccc(CC(=O)Nc2c(C(=O)N3CCN(c4ncccn4)CC3)oc3ccccc23)cc1`, the inhibition (at 20 µM) was -0.6% (inactive).
Still for that read-out and setting: the value for `CCSc1nnc(-c2cccs2)o1` was 1.8% (inactive).
In the case of `Cc1cc2oc(=O)cc(-c3cc4ccccc4o3)c2cc1O`, for the setting “at 20 µM”, the inhibition was 21% (inactive).
For the compound `COc1cc(NC(=O)C2CC(c3c(F)cccc3Cl)=NO2)cc(OC)c1OC` (stereo not given), where the note is “at 20 µM”, the inhibition is 0% (inactive).
Turning to `O=C(CCCN1C(=O)/C(=C/c2ccco2)SC1=S)Nc1cccc(C(=O)O)c1`, the inhibition runs as follows: (at 20 µM) 59.9% (inactive); under setting [1], 12.3%.
In the case of `CC(=O)NS(=O)(=O)c1ccc(N=c2ssc3c2-c2cc(C)ccc2NC3(C)C)cc1`, the inhibition (at 20 µM) was 46.9% (inactive).
With `COc1ccc2cc(CCNS(=O)(=O)c3c(C)cc(C)cc3C)c(=O)[nH]c2c1`, the inhibition (at 20 µM) is -1.1% (inactive).
The same measure, in the same setting: the same measure for `CCOC(=O)C1Cc2c([nH]c3ccccc23)CN1` (stereo not given): -0.5% (inactive); for `COc1ccc(C(=O)N/N=C(\C)c2ccc3c(c2)C2C=CCC2C(c2ccccc2)N3)cc1` (stereo not given): 16.5% (inactive); for `COC(=O)c1ccc(COc2ccc(/C=C(\C#N)c3nc4ccccc4[nH]3)cc2OC)o1`: 4.4% (inactive).
Same read-out and setting: the value for `CCOc1cc2c(cc1C=O)OC(C)C2` (stereo not given) was 0.9% (inactive).
For `O=C(O)c1ccc(-n2c(O)c(C=C3N=c4ccccc4=N3)sc2=S)cc1`, under “at 20 µM”, the inhibition was 33.3% (inactive).
Take `CCNc1nc(-c2cc(C)n(Cc3ccco3)c2C)cs1`: the inhibition (at 20 µM) is 59.6% (inactive) and the inhibition under setting [1] was determined as 0.3%.
Take `CCOC(=O)c1ccc2c(c1)C1C=CCC1C(C(=O)O)N2` (stereo not given): the inhibition was 66.5% (inactive) (at 20 µM) and 40.8% under setting [1].
As to `COc1ccc(OC)c(-c2c3cc(O)c(=O)cc-3oc3cc(O)c(O)cc23)c1`, the inhibition (at 20 µM) was 122% (active).
Consider `COC(=O)CCSCC(=O)Nc1ccc(S(=O)(=O)N2CCOCC2)cc1OC`, for which the inhibition (at 20 µM) is 0.8% (inactive).
On to `O=C(O)c1ccccc1NS(=O)(=O)c1cccc(C(F)(F)F)c1`, for which, where the note is “at 20 µM”, the inhibition is 7.8% (inactive).
For the compound `CN(C)c1cccc2c(/C=N/O)ccc(N(C)C)c12`, the inhibition (at 20 µM) is -1.6% (inactive).
Consider `COc1cc(/C=c2\sc3nc(=O)c(-c4ccccc4)nn3c2=O)ccc1OCCC(C)C`, for which the inhibition is 62.3% (inactive) (at 20 µM) and 39.1% under setting [1].
The corresponding values for `Cc1ccc(N2C(=O)/C(=C\c3ccco3)SC2=S)cc1` are 71.5% (inactive) and -1.2%.
Turning to `CCC1(c2ccccc2)NC(=O)N(CC(=O)Nc2ccc(OC)nc2)C1=O` (stereo not given), the inhibition (at 20 µM) is 116% (active).
Turning to `CC(C)c1ccc(S(=O)(=O)/N=C2\C=C(NS(=O)(=O)c3ccccc3)C(=O)c3ccccc32)cc1`, the inhibition (at 20 µM) is 74.7% (active).
The same measure, in the same setting: the value for `Cc1ccc(C2C3CSCC=C3C(C#N)=C(N)C2(C#N)C#N)cc1` (stereo not given) was 22.2% (inactive); that for `CCCN1C(=O)/C(=C/c2ccc(N3CCCC3)c(C)c2)NC1=S` was 125% (inactive).
Take `CCCn1c(=O)c2ccccc2n2c(SCN3C(=O)c4ccccc4C3=O)nnc12`: the inhibition (at 20 µM) is 0.3% (inactive).
For the compound `COc1ccccc1N=C1NC(=O)/C(=C/c2ccc(N(C)C)cc2)S1`, where the note is “at 20 µM”, the inhibition was 52.4% (active).
Take `Cc1c(C(=O)O)sc2nc(/C=C/c3cccc(O)c3)[nH]c(=O)c12`: the inhibition (at 20 µM) is 5.5% (inactive).
With `CCN(CC)c1nc2n(c(=O)n1)CCN2CC`, the inhibition (at 20 µM) is 2.4% (inactive).
On to `O=c1c2cccc3c(N4CCOCC4)ccc(c32)c2nc3ccccc3n12`, for which the inhibition (at 20 µM) was 113% (active).
With `O=C(CSc1nc2ccccc2c(=O)n1Cc1ccco1)N1CCN(c2ccccc2)CC1`, the inhibition (at 20 µM) is -4.4% (inactive).
On the same count and under the same terms, the same measure for `CCCOc1cccc(C(=O)N/N=C/c2ccoc2)c1`: 0.4% (inactive); for `Cc1ccc(C2C(C#N)=C(N)SC(N)=C2C#N)c(C)c1`: -3.6% (inactive); for `O=c1ccc(C(F)(F)F)cn1Cc1cc(=O)n2cc(Br)ccc2n1`: 1.6% (inactive).
On to `CCOC(=O)c1c(NC(=S)Nc2ccc(Cl)cc2)sc2c1CCN(C)C2`, for which, where the note is “at 20 µM”, the inhibition was 23.1% (inactive).
With `Cc1ccc(S(=O)(=O)N/N=C\c2cn(CC(N)=O)c3ccccc23)cc1`, where the note is “at 20 µM”, the inhibition is 0.7% (inactive).
As to `CCOC(=O)C1=C(C)C2C3C(=O)N(c4cc(C)ccc4C)C(=O)C3C1(C)C1C(=O)N(c3cc(C)ccc3C)C(=O)C21` (stereo not given), for the setting “at 20 µM”, the inhibition was -0.1% (inactive).
On to `COc1ccc2nc(N3CCCCC3)c(/C=C3\SC(=S)NC3=O)cc2c1`, for which the inhibition (at 20 µM) is 53.6% (active).
Consider `O=c1c2ccc([N+](=O)[O-])c3cccc(c32)c2nc3ccccc3n12`, for which, under “at 20 µM”, the inhibition was 10.2% (inactive).
In the case of `Cc1cc(C)cc(N(C(C)C(=O)N2CCCC2)S(C)(=O)=O)c1` (stereo not given), the inhibition (at 20 µM) is 2.9% (inactive).
As to `COC(=O)CC1COc2ccccc2N1C(=O)c1ccc(Cl)cc1` (stereo not given), where the note is “at 20 µM”, the inhibition was -3% (inactive).
The same measure, in the same setting: the same measure for `CCN1CC=C2C(C#N)=C(N)C(C#N)(C#N)[C@H](c3cccc(OC)c3OC)[C@H]2C1`: 61.5% (active).
Take `Cc1c(C(=O)N(Cc2nccn2C)C(C)C)oc2c(F)cccc12`: the inhibition (at 20 µM) is -1% (inactive).
For the compound `COC(=O)c1ccc(N2NC(=O)/C(=C/c3ccc(-c4ccc(Cl)c(C(=O)O)c4)o3)C2=O)cc1`, the inhibition (at 20 µM) was 54.7% (active).
On to `O=C(O)c1ccccc1Nc1ccccc1C(=O)O`, for which the inhibition (at 20 µM) was 4% (inactive).
In the case of `COc1ccccc1/C=C/C=C1\Oc2c(ccc(O)c2CN2CCN(CCO)CC2)C1=O`, the inhibition (at 20 µM) was 122% (active).
On to `O=S(=O)(c1ccccc1)N1CCC(Oc2ccc(-n3cnnn3)cc2)CC1`, for which the inhibition (at 20 µM) was 0.5% (inactive).
On to `C/C=C\C=C/C(=O)Nc1cccc(C2=NOC3(C2)C[C@H](C(N)=O)N(C(=O)c2ccc(OC)cc2)C3)c1` (stereo not given in full), for which the inhibition (at 20 µM) is 5.2% (inactive).
In the case of `O=[N+]([O-])c1ccc(/C=C/C2=NN(c3ccccc3)C(c3ccco3)C2)cc1` (stereo not given), the inhibition (at 20 µM) was 35% (inactive).
Take `O=C(O)/C=C\C(=O)Nc1ccccc1C(=O)NCc1ccccc1`: where the note is “at 20 µM”, the inhibition was -0.8% (inactive).
For the compound `O=C(Cc1ccc(Cl)cc1)NCC(=O)N1CCN(c2ccccc2)CC1`, the inhibition (at 20 µM) was 0.4% (inactive).
For the compound `C=C1CN(CC(=O)OC)S(=O)(=O)c2ccccc21`, where the note is “at 20 µM”, the inhibition was 0.8% (inactive).
Turning to `COc1cc2ccccc2cc1C(=O)NC(=S)Nc1cc(C(=O)O)ccc1C`, the inhibition is 51.6% (inactive) (at 20 µM) and -1.6% under setting [1].
For the compound `COc1ccc(-c2cc(CCCC(=O)N3CCN(c4ccc(OC)cc4)CC3)no2)cc1`, under “at 20 µM”, the inhibition was -1.3% (inactive).
`CN(/C=C/C(=C\C=[N+](C)c1ccccc1)OCCCS(=O)(=O)[O-])c1ccccc1`: under “at 20 µM”, the inhibition was 24.5% (inactive).
Regarding `COc1cc(/C=N/NC(=O)c2cccc(S(=O)(=O)N3CCOCC3)c2)cc(OC)c1O`, the inhibition (at 20 µM) was -3.4% (inactive).
As for `O=C(Oc1ccc2c(c1)O/C(=C\c1ccncc1)C2=O)c1ccccc1`, the inhibition is, setting by setting: (at 20 µM) 86.3% (inactive); under setting [1], 3%.
Turning to `COc1ccc(CNc2nc3nc(-c4ccccc4)cc(=O)n3[nH]2)cc1OC`, under “at 20 µM”, the inhibition was 0.4% (inactive).
Regarding `CCCCNC(=O)CNC(=S)N(Cc1ccc(C)cc1)Cc1ccco1`, the inhibition (at 20 µM) was 2.5% (inactive).
In the case of `S=c1[nH]nc(-c2ccco2)n1/N=C/C=C/c1ccco1`, where the note is “at 20 µM”, the inhibition is 65.9% (active).
Same read-out and setting: the value for `Cc1ccc(C)c(NC(=O)CSc2nnc(CNC(=O)c3ccco3)n2C)c1` was -1.8% (inactive); that for `Cc1ccc(/C=C2\Oc3c(ccc(O)c3CN3CCN(C)CC3)C2=O)cc1` was 45.4% (inactive); that for `CN=C(Nc1ccc(C(=O)OC)s1)c1ccc(Cl)cc1` was 0.5% (inactive).
Take `CC(=O)N(CCC(c1ccco1)C(C)C)Cc1ccc(Cl)cc1` (stereo not given): the inhibition (at 20 µM) was -0.3% (inactive).
In the case of `O=C(O)c1ccccc1-c1ccc(/C=c2\sc3nc4cc(Br)cnc4n3c2=O)o1`, the inhibition (at 20 µM) is 56.9% (inactive) and the inhibition under setting [1] was 28.9%.
For `CCN(CC)CCCC(C)Nc1c2ccc(Cl)cc2nc2ccc(OC)cc12` (stereo not given), the inhibition (at 20 µM) is 62.2% (active).
With `CCOC(=O)c1sc(NC(=O)c2cc3n(n2)C(C(F)(F)F)CC(c2ccccc2)N3)c(C(=O)OCC)c1C` (stereo not given), where the note is “at 20 µM”, the inhibition is 0.6% (inactive).
The same measure, in the same setting: the same measure for `Oc1[nH]c2ccccc2c1N=Nc1ccc(F)cc1`: 150% (inactive); for `Cc1onc(-c2c(Cl)cccc2Cl)c1C(=O)Nc1nccs1`: -1% (inactive); for `C[C@H]1c2cccc(O)c2C(O)=C2C(=O)[C@]3(O)C(O)=C(C(N)=O)C(=O)[C@@H](N(C)C)[C@@H]3[C@@H](O)[C@@H]21`: 16% (inactive).
As for `O=c1[nH]nc(SCc2ccccc2Cl)n1-c1ccc2c(c1)OCCO2`, the inhibition (at 20 µM) is -1.4% (inactive).
The same measure, in the same setting: the same measure for `O=C(O)c1ccccc1NS(=O)(=O)c1cccc(-n2sc3ccccc3c2=O)c1`: 54.9% (active).
Take `CCOC(=O)c1cc(-c2ccc(/C=C3/C(=O)NC(=O)C(C#N)=C3C)o2)ccc1Cl`: the inhibition (at 20 µM) is 65.1% (active).
As to `CCOc1cccc(-c2nnc(SCC(=O)Nc3ccc(OC)c(OC)c3)n2N)c1`, under “at 20 µM”, the inhibition is -0.9% (inactive).
With `CCOC(=O)c1c(C)[nH]c(C(=O)N/N=C/c2ccc(Br)cc2)c1C`, the inhibition (at 20 µM) is -1.7% (inactive).
Regarding `Cc1cc(C)c(NC(=O)CSc2nc3ncc(Cl)cc3[nH]2)c(C)c1`, the inhibition (at 20 µM) is 2.2% (inactive).
As for `COc1ccccc1C(CNc1nc(C(F)(F)F)nc2ccccc12)N(C)C` (stereo not given), where the note is “at 20 µM”, the inhibition is 1.8% (inactive).
As to `CCOc1ccc(NC(=O)CN(C)C(=O)c2cccnc2SC)cc1OCC`, where the note is “at 20 µM”, the inhibition was 0.9% (inactive).
For the compound `COc1ccccc1-n1c(C)nc2cc(C(=O)NCC3CCCO3)ccc21` (stereo not given), the inhibition (at 20 µM) is 0.3% (inactive).
For `Cc1cc(C)c2nc(N3CCC(C(=O)NCCCN4CCCC4=O)CC3)sc2c1`, the inhibition (at 20 µM) was -0.6% (inactive).
For `CCCN1C(=O)/C(=C/c2ccco2)SC1=Nc1ccc(OC)cc1`, the inhibition (at 20 µM) is 13.2% (inactive).
With `CN(NC(=O)Nc1ccc(Cl)cc1)c1c(Cl)c(Cl)nn1C`, the inhibition (at 20 µM) was -1.2% (inactive).
Turning to `Cn1c(=O)c2[nH]c(Nc3ccccc3)nc2n(C)c1=O`, under “at 20 µM”, the inhibition was -0.7% (inactive).
On the same count and under the same terms, the same measure for `Cc1cc[n+](-c2[nH]c(=O)sc2/C=N/N=C(\[O-])c2ccccc2)cc1`: 10.5% (inactive); for `CC(=O)c1sc(NS(=O)(=O)c2ccc(C)cc2)nc1-c1ccccc1`: 19.8% (inactive); for `CC(C(=O)N(C)C1CCS(=O)(=O)C1)N1C(=O)/C(=C/c2ccco2)SC1=S` (stereo not given): 24.8% (inactive).
Take `Cc1ccc(/C=C/C2=Cc3c(sc(NC(=O)CSc4n[nH]c(N)n4)c3C#N)C(C)(C)C2)o1`: the inhibition (at 20 µM) was 149% (inactive).
On the same count and under the same terms, the value for `CCOC(=O)c1cc(-c2cccs2)nc2c1c(C)nn2-c1ccccn1` was -2.7% (inactive).
